# From PubChem BioAssay
# Results filed as inconclusive are left out. Activity calls are given as the source filed them. Unless noted, the rule behind the calls is not given here.
# How the values were obtained:
# [1] = modulation of C. elegans fzo-1 (AID 1259413);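 note: fzo-1 mutant C. elegans worms in liquid wells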; conditions: C. elegans fzo-1 modulator screen, mean read-out; stronger effect = higher value
# [2] = EMT-state selective cytotoxicity in co-culture – imaging, PC-3E GFP, TEM4-18 mCherry, primary screen (AID 1345086;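 active = compounds killing one labelled cell type while sparing the other, by normalised counts and ratio limits, not self-fluorescent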;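 for all read-outs here: cells exposed to compound for 72 h before imaging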;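 for red/green cell ratio (normalised): normalised mesenchymal count divided by normalised epithelial count so high means epithelial killing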); conditions: PC-3E GFP / TEM4-18 mCherry co-culture, imaging cell counts, at 1 µM; for red/green cell ratio (normalised): actives lie on both sides, counts scaled to control wells, 1 = unselective
# [3] = test system: Aerobactin synthetase IucA (Klebsiella pneumoniae); experiment: inhibition of K. pneumoniae IucA enzyme – biochemical, Tocris library, absorbance (AID 1345561); conditions: purified IucA enzyme assay, absorbance (OD) read-out; stronger effect = lower value;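 tested at 8 µM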;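 note: 100% = enzyme without compound and 0% = no enzyme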
# [4] = viability loss in pontine glioma line – cell-based, JHH-DIPG-1, MIPE4.0, CellTiter-Glo, qHTS, dose response (AID 1347062; cut-off not given, nearly all actives have AC50 up to about 27 µM;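 for AC50: cells exposed to compound for two days before readout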); conditions: JHH-DIPG-1 viability, CellTiter-Glo ATP luminescence
# [5] = viability loss in pontine glioma line – cell-based, SU-DIPG-IV, MIPE4.0, CellTiter-Glo, qHTS, dose response (AID 1347063; cut-off not given, nearly all actives have AC50 up to about 30 µM;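 note: compound exposure lasted 48 hours before the viability readout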); conditions: CellTiter-Glo ATP luminescence
# [6] = viability loss in pontine glioma line – cell-based, SU-DIPG-XVII, MIPE5.0, CellTiter-Glo, qHTS, dose response (AID 1347060; cut-off not given, nearly all actives have AC50 up to about 26 µM;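 for AC50: cells exposed to compound for 48 hours before viability readout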); conditions: CellTiter-Glo ATP luminescence
# [7] = viability loss in pontine glioma line – cell-based, SU-DIPG-XIII, MIPE4.0, CellTiter-Glo, qHTS, dose response (AID 1347061; cut-off not given, nearly all actives have AC50 up to about 37 µM;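 note: cells exposed to compound for 48 hours before readout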); conditions: CellTiter-Glo ATP luminescence
# [8] = viability loss in pontine glioma line – cell-based, SU-DIPG-XIII, MIPE5.0, CellTiter-Glo, qHTS, dose response (AID 1347064; cut-off not given, nearly all actives have AC50 up to about 23 µM;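 for AC50: cells exposed to compound for 48 hours before the viability read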); conditions: CellTiter-Glo ATP luminescence
# [9] = measured here: epithelial PC-3E GFP cell survival
# [10] = measured here: mesenchymal TEM4-18 mCherry cell survival
compound,measurement,setting,value
CN1CCN(C2=Nc3ccccc3Oc3ccc(Cl)cc32)CC1,mean signal,[1],262 (inactive)
same,red/green cell ratio (normalised),[2],0.99 (inactive)
same,normalised cell number,[2]; [9],1.1
same,normalised cell number,[2]; [10],1.09
Nc1ccc(O)c(C(=O)O)c1,mean signal,[1],261 (inactive)
same,red/green cell ratio (normalised),[2],1.19 (inactive)
same,normalised cell number,[2]; [9],1.04
same,normalised cell number,[2]; [10],1.24
CC(=O)OCC(=O)NCCCOc1cccc(CN2CCCCC2)c1,mean signal,[1],244 (inactive)
same,red/green cell ratio (normalised),[2],1.02 (inactive)
same,normalised cell number,[2]; [9],0.98
same,normalised cell number,[2]; [10],1
Cc1cccc(C)c1OCC(C)N (stereo unspecified),mean signal,[1],227 (inactive)
same,red/green cell ratio (normalised),[2],1.08 (inactive)
same,normalised cell number,[2]; [9],1.13
same,normalised cell number,[2]; [10],1.22
same,remaining activity,[3],104% (inactive)
OCc1cc(C(O)CNCCCCCCOCCCCc2ccccc2)ccc1O (stereo unspecified),mean signal,[1],253 (inactive)
same,red/green cell ratio (normalised),[2],1.18 (inactive)
same,normalised cell number,[2]; [9],0.82
same,normalised cell number,[2]; [10],0.97
same,remaining activity,[3],115% (inactive)
CC(C)(C(=O)c1cccnc1)c1cccnc1,mean signal,[1],259 (inactive)
same,red/green cell ratio (normalised),[2],0.85 (inactive)
same,normalised cell number,[2]; [9],1.21
same,normalised cell number,[2]; [10],1.04
CCc1c(C)[nH]c2c1C(=O)C(CN1CCOCC1)CC2 (stereo unspecified),mean signal,[1],257 (inactive)
same,red/green cell ratio (normalised),[2],1.03 (inactive)
same,normalised cell number,[2]; [9],0.94
same,normalised cell number,[2]; [10],0.96
COc1ccc(CN2CCN(C(c3ccc(F)cc3)c3ccc(F)cc3)CC2)c(OC)c1OC,mean signal,[1],204 (inactive)
same,red/green cell ratio (normalised),[2],1.08 (inactive)
same,normalised cell number,[2]; [9],0.96
same,normalised cell number,[2]; [10],1.03
COc1cc2c(cc1OC)C(=O)C(CC1CCN(Cc3ccccc3)CC1)C2 (stereo unspecified),mean signal,[1],214 (inactive)
same,red/green cell ratio (normalised),[2],1.04 (inactive)
same,normalised cell number,[2]; [9],1.04
same,normalised cell number,[2]; [10],1.09
COC(=O)C1=C(C)NC(C)=C(C(=O)OC(C)C)C1c1cccc2nonc12 (stereo unspecified),mean signal,[1],273 (inactive)
same,red/green cell ratio (normalised),[2],1.19 (inactive)
same,normalised cell number,[2]; [9],0.87
same,normalised cell number,[2]; [10],1.04
same,remaining activity,[3],109% (inactive)
same,outcome,[4],inactive
same,outcome,[5],inactive
CC(N)C12CC3CC(CC(C3)C1)C2 (stereo unspecified),mean signal,[1],212 (inactive)
same,red/green cell ratio (normalised),[2],0.95 (inactive)
same,normalised cell number,[2]; [9],1.11
same,normalised cell number,[2]; [10],1.06
same,outcome,[6],inactive
same,outcome,[7],inactive
same,outcome,[4],inactive
same,outcome,[5],inactive
same,outcome,[8],inactive
CCCc1nc(C)c2c(=O)[nH]c(-c3cc(S(=O)(=O)N4CCN(CC)CC4)ccc3OCC)nn12,mean signal,[1],298 (inactive)
same,red/green cell ratio (normalised),[2],0.94 (inactive)
same,normalised cell number,[2]; [9],1.1
same,normalised cell number,[2]; [10],1.03
same,outcome,[6],inactive
same,AC50,[7],13.2 µM (active)
same,AC50,[4],18.7 µM (active)
same,AC50,[5],4.18 µM (active)
same,outcome,[8],inactive
COc1ccc2nc(S(=O)Cc3ncc(C)c(OC)c3C)[nH]c2c1 (stereo unspecified),mean signal,[1],241 (inactive)
same,red/green cell ratio (normalised),[2],0.98 (inactive)
same,normalised cell number,[2]; [9],0.98
same,normalised cell number,[2]; [10],0.96
same,remaining activity,[3],103% (inactive)
same,outcome,[6],inactive
same,outcome,[4],inactive
same,outcome,[5],inactive
same,outcome,[8],inactive
CCN(CC)CCOc1ccc(/C(=C(\Cl)c2ccccc2)c2ccccc2)cc1,mean signal,[1],199 (inactive)
same,red/green cell ratio (normalised),[2],1.05 (inactive)
same,normalised cell number,[2]; [9],1.43
same,normalised cell number,[2]; [10],1.5
same,AC50,[6],8.33 µM (active)
same,AC50,[8],11.8 µM (active)
Clc1ccccc1C(c1ccccc1)(c1ccccc1)n1ccnc1,mean signal,[1],209 (inactive)
same,red/green cell ratio (normalised),[2],1.09 (inactive)
same,normalised cell number,[2]; [9],1.31
same,normalised cell number,[2]; [10],1.43
same,AC50,[6],23.5 µM (active)
same,outcome,[7],inactive
same,outcome,[4],inactive
same,outcome,[5],inactive
CNNCc1ccc(C(=O)NC(C)C)cc1,mean signal,[1],227 (inactive)
same,red/green cell ratio (normalised),[2],1.09 (inactive)
same,normalised cell number,[2]; [9],0.95
same,normalised cell number,[2]; [10],1.03
same,outcome,[6],inactive
same,outcome,[7],inactive
same,outcome,[4],inactive
same,outcome,[8],inactive
O=C(NCCO[N+](=O)[O-])c1cccnc1,mean signal,[1],264 (inactive)
same,red/green cell ratio (normalised),[2],0.94 (inactive)
same,normalised cell number,[2]; [9],1.18
same,normalised cell number,[2]; [10],1.11
same,remaining activity,[3],106% (inactive)
same,outcome,[6],inactive
same,outcome,[7],inactive
same,outcome,[5],inactive
CN1CCC(=C2c3ccccc3C=Cc3ccccc32)CC1,mean signal,[1],251 (inactive)
same,red/green cell ratio (normalised),[2],1.06 (inactive)
same,normalised cell number,[2]; [9],0.91
same,normalised cell number,[2]; [10],0.97
same,remaining activity,[3],104% (inactive)
same,outcome,[6],inactive
same,AC50,[7],23.5 µM (active)
same,outcome,[8],inactive
CCC1=C(C)CN(C(=O)NCCc2ccc(S(=O)(=O)NC(=O)NC3CCC(C)CC3)cc2)C1=O (stereo unspecified),mean signal,[1],255 (inactive)
same,red/green cell ratio (normalised),[2],0.86 (inactive)
same,normalised cell number,[2]; [9],1.22
same,normalised cell number,[2]; [10],1.05
same,remaining activity,[3],90.7% (inactive)
same,outcome,[6],inactive
same,outcome,[7],inactive
same,outcome,[4],inactive
same,outcome,[5],inactive
same,outcome,[8],inactive
CNS(=O)(=O)Cc1ccc2[nH]cc(CCN(C)C)c2c1,mean signal,[1],224 (inactive)
same,red/green cell ratio (normalised),[2],1.17 (inactive)
same,normalised cell number,[2]; [9],1.07
same,normalised cell number,[2]; [10],1.25
same,remaining activity,[3],127% (inactive)
same,outcome,[7],inactive
same,outcome,[4],inactive
same,outcome,[5],inactive
CC(C)[C@H](N)C(=O)OCCOCn1cnc2c(=O)[nH]c(N)nc21,mean signal,[1],266 (inactive)
same,red/green cell ratio (normalised),[2],0.91 (inactive)
same,normalised cell number,[2]; [9],1.13
same,normalised cell number,[2]; [10],1.03
same,outcome,[6],inactive
same,outcome,[7],inactive
same,outcome,[4],inactive
same,outcome,[5],inactive
same,outcome,[8],inactive
Cc1[nH]c(=O)c(C#N)cc1-c1ccncc1,mean signal,[1],234 (inactive)
same,red/green cell ratio (normalised),[2],1.2 (inactive)
same,normalised cell number,[2]; [9],1.05
same,normalised cell number,[2]; [10],1.26
same,outcome,[6],inactive
COc1ccccc1OCC(O)CN1CCN(CC(=O)Nc2c(C)cccc2C)CC1 (stereo unspecified),mean signal,[1],263 (inactive)
same,red/green cell ratio (normalised),[2],0.78 (inactive)
same,normalised cell number,[2]; [9],1.24
same,normalised cell number,[2]; [10],0.96
same,outcome,[6],inactive
same,outcome,[7],inactive
same,outcome,[4],inactive
same,outcome,[5],inactive
same,outcome,[8],inactive
